Data reported in article PMC12864922, “TDP-43 directly inhibits mRNA accumulation in neurites through modulation of mRNA stability”.
Over roughly 9,900 sequences, “r (bound/input frequency ratio)” has its median near 0.7; the highest 2% begin near 6.5. The list comes from a sample in which the highest values are over-represented; it also holds similar and randomly drawn sequences.

B1: ENSMUSG00000029028.207|Lrrc47 (ssRNA)
RNA: GGGAGUUCUACAGUCCGACGAUCGCUUCGAUAUCCGCAUGCUAGUCCUAAGGACCCAGCAGCUGCACAGAGGACUUGGUGGCCCCGUGCCUUGCCAUCUGGCUGAGAAGAGAACCAGACCCUCAGCCUUCCCCCUCGACACCUUCUCGUUGGUGACCUCUGACCUUAAAGGACCAUUUCUACCUUCUGUAAAAGAACACCUGUUUGGGGUUGCGUGCGGCUUUCAUCCUAAGGCCGUGCGAGAGCCGUUAGCUGUCAGAACUAGUGAAGCUCCAGGCUCCUCGUGGCAGACCCUGGACAACGCCUCUUGCGGUCGCACUAGUGUGGAAUUCUCGGGUGUCAAGG
B2: ENSMUSG00000022095.258|Fam160b2 (ssRNA)
RNA: GGGAGUUCUACAGUCCGACGAUCGCUUCGAUAUCCGCAUGCUAGUGAGAGAGAGAGCGAGCUAUGAAUGAAUGUGAGUGUGUGUGUGUGUGUGUGUGUGUGAGAGAGAGAGAGAGAGAGCGAGCUAUGAAUGAAUGUGAGUGUGUGUGUGUGUGUGUGUGAGAGAGAGAGAGAGAGAGAGAGAGCUGUGAGUACACAUGGGUGCUGGUGUGGGACAGGAGCAGAUCUUGGUGGAGUGGGUCUACACUUGAGAUUUGUACUCGUUUGAGAGGCUGGGCAAUACUCAAUGCACUUUGGCAUUUGCCUCUUGCGGUCGCACUAGUGUGGAAUUCUCGGGUGUCAAGG
B3: ENSMUSG00000022095.266|Fam160b2 (ssRNA)
RNA: GGGAGUUCUACAGUCCGACGAUCGCUUCGAUAUCCGCAUGCUAUGUGUGUGUGAGAGAGAGAGAGAGAGAGCGAGCUAUGAAUGAAUGUGAGUGUGUGUGUGUGUGUGUGUGAGAGAGAGAGAGAGAGAGAGAGAGCUGUGAGUACACAUGGGUGCUGGUGUGGGACAGGAGCAGAUCUUGGUGGAGUGGGUCUACACUUGAGAUUUGUACUCGUUUGAGAGGCUGGGCAAUACUCAAUGCACUUUGGCAUUUGCAUGGUGUCUUCACAACAGCACAGCAAUAAACAUUGUGAUUGUGUGGACCUCUUGCGGUCGCACUAGUGUGGAAUUCUCGGGUGUCAAGG
B4: ENSMUSG00000022095.265|Fam160b2|1:16;55:75;122:126 (ssRNA)
RNA: GGGAGUUCUACAGUCCGACGAUCGCUUCGAUAUCCGCAUGCUAACACACACACACACACAGAGAGAGAGAGAGAGAGCGAGCUAUGAAUGAAUGUGACACACACACACACACACACACAGAGAGAGAGAGAGAGAGAGAGAGCUGUGAGUACACAUGGGUGCUGCACACGGACAGGAGCAGAUCUUGGUGGAGUGGGUCUACACUUGAGAUUUGUACUCGUUUGAGAGGCUGGGCAAUACUCAAUGCACUUUGGCAUUUGCAUGGUGUCUUCACAACAGCACAGCAAUAAACAUUGUGAUUGUCUCUUGCGGUCGCACUAGUGUGGAAUUCUCGGGUGUCAAGG
B5: ENSMUSG00000022095.264|Fam160b2 (ssRNA)
RNA: GGGAGUUCUACAGUCCGACGAUCGCUUCGAUAUCCGCAUGCUAUGUGUGUGUGUGUGUGUGUGUGAGAGAGAGAGAGAGAGAGCGAGCUAUGAAUGAAUGUGAGUGUGUGUGUGUGUGUGUGUGAGAGAGAGAGAGAGAGAGAGAGAGCUGUGAGUACACAUGGGUGCUGGUGUGGGACAGGAGCAGAUCUUGGUGGAGUGGGUCUACACUUGAGAUUUGUACUCGUUUGAGAGGCUGGGCAAUACUCAAUGCACUUUGGCAUUUGCAUGGUGUCUUCACAACAGCACAGCAAUAAACAUUGUCUCUUGCGGUCGCACUAGUGUGGAAUUCUCGGGUGUCAAGG
B6: ENSMUSG00000022095.265|Fam160b2 (ssRNA)
RNA: GGGAGUUCUACAGUCCGACGAUCGCUUCGAUAUCCGCAUGCUAUGUGUGUGUGUGUGUGAGAGAGAGAGAGAGAGAGCGAGCUAUGAAUGAAUGUGAGUGUGUGUGUGUGUGUGUGUGAGAGAGAGAGAGAGAGAGAGAGAGCUGUGAGUACACAUGGGUGCUGGUGUGGGACAGGAGCAGAUCUUGGUGGAGUGGGUCUACACUUGAGAUUUGUACUCGUUUGAGAGGCUGGGCAAUACUCAAUGCACUUUGGCAUUUGCAUGGUGUCUUCACAACAGCACAGCAAUAAACAUUGUGAUUGUCUCUUGCGGUCGCACUAGUGUGGAAUUCUCGGGUGUCAAGG
B7: ENSMUSG00000022095.259|Fam160b2 (ssRNA)
RNA: GGGAGUUCUACAGUCCGACGAUCGCUUCGAUAUCCGCAUGCUAGAGAGAGCGAGCUAUGAAUGAAUGUGAGUGUGUGUGUGUGUGUGUGUGUGUGAGAGAGAGAGAGAGAGAGCGAGCUAUGAAUGAAUGUGAGUGUGUGUGUGUGUGUGUGUGAGAGAGAGAGAGAGAGAGAGAGAGCUGUGAGUACACAUGGGUGCUGGUGUGGGACAGGAGCAGAUCUUGGUGGAGUGGGUCUACACUUGAGAUUUGUACUCGUUUGAGAGGCUGGGCAAUACUCAAUGCACUUUGGCAUUUGCAUGGUGCUCUUGCGGUCGCACUAGUGUGGAAUUCUCGGGUGUCAAGG
B8: ENSMUSG00000022095.262|Fam160b2 (ssRNA)
RNA: GGGAGUUCUACAGUCCGACGAUCGCUUCGAUAUCCGCAUGCUAUGAAUGUGAGUGUGUGUGUGUGUGUGUGUGUGUGAGAGAGAGAGAGAGAGAGCGAGCUAUGAAUGAAUGUGAGUGUGUGUGUGUGUGUGUGUGAGAGAGAGAGAGAGAGAGAGAGAGCUGUGAGUACACAUGGGUGCUGGUGUGGGACAGGAGCAGAUCUUGGUGGAGUGGGUCUACACUUGAGAUUUGUACUCGUUUGAGAGGCUGGGCAAUACUCAAUGCACUUUGGCAUUUGCAUGGUGUCUUCACAACAGCACAGCCUCUUGCGGUCGCACUAGUGUGGAAUUCUCGGGUGUCAAGG
B9: ENSMUSG00000022095.267|Fam160b2 (ssRNA)
RNA: GGGAGUUCUACAGUCCGACGAUCGCUUCGAUAUCCGCAUGCUAUGUGAGAGAGAGAGAGAGAGAGCGAGCUAUGAAUGAAUGUGAGUGUGUGUGUGUGUGUGUGUGAGAGAGAGAGAGAGAGAGAGAGAGCUGUGAGUACACAUGGGUGCUGGUGUGGGACAGGAGCAGAUCUUGGUGGAGUGGGUCUACACUUGAGAUUUGUACUCGUUUGAGAGGCUGGGCAAUACUCAAUGCACUUUGGCAUUUGCAUGGUGUCUUCACAACAGCACAGCAAUAAACAUUGUGAUUGUGUGGACAUGCUGCUCUUGCGGUCGCACUAGUGUGGAAUUCUCGGGUGUCAAGG
B10: ENSMUSG00000022095.260|Fam160b2 (ssRNA)
RNA: GGGAGUUCUACAGUCCGACGAUCGCUUCGAUAUCCGCAUGCUAGCGAGCUAUGAAUGAAUGUGAGUGUGUGUGUGUGUGUGUGUGUGUGAGAGAGAGAGAGAGAGAGCGAGCUAUGAAUGAAUGUGAGUGUGUGUGUGUGUGUGUGUGAGAGAGAGAGAGAGAGAGAGAGAGCUGUGAGUACACAUGGGUGCUGGUGUGGGACAGGAGCAGAUCUUGGUGGAGUGGGUCUACACUUGAGAUUUGUACUCGUUUGAGAGGCUGGGCAAUACUCAAUGCACUUUGGCAUUUGCAUGGUGUCUUCACUCUUGCGGUCGCACUAGUGUGGAAUUCUCGGGUGUCAAGG
B11: ENSMUSG00000032194.73|Kank2|146:150 (ssRNA)
RNA: GGGAGUUCUACAGUCCGACGAUCGCUUCGAUAUCCGCAUGCUAUUUGAAUGUCACUGGAAUGUUACAGUGUCUAUUGUCUCCUCAUCUUUACAGCAGGUCUCCACAAAGCCUGCUCACCACCCUUUGUCACCUCAUUUCAUUGUCUAGUGUACAAUAGGGUCUUGUCCACUGCCCUCCACCUCCAGACACACACUUCAGGGCCUGGGGUGUCUCUUGUGAUUGCUUUACAGAAUAAGAUUGCCGUACCUUAGCCGCCUGCCUCCAGUCAGAAAGCAGUGUUUUCAUUUGCCUUUUUCCUUUCUCUCUUGCGGUCGCACUAGUGUGGAAUUCUCGGGUGUCAAGG
B12: ENSMUSG00000058297.497|Spock2|151:155 (ssRNA)
RNA: GGGAGUUCUACAGUCCGACGAUCGCUUCGAUAUCCGCAUGCUAGGUUGGAGAGAGUAAAUGUGCCUUGAGAGACCACUCAGAGGUCCCAGGAGGAACGGGGGCGGGGCUUAGCCUGGGAGUUCUGGCAGGAGGCAAAGUUGGUGAGAGUCCUGGGACAUCUUACCCCCAGUGUUCCACAGGAGUCGUGACCACCACACAUGGGUGGGCACAGGUCUGCCUUGCUCCAGCCCCCUCCCUUGGUUUCUGUUGGUACCCAUUUGGCUUUUAUCUGCUUUCUGCUUCACCACUAAGUGCGUAGGUGGCUCUUGCGGUCGCACUAGUGUGGAAUUCUCGGGUGUCAAGG
B13: ENSMUSG00000061578.971|Ksr2 (ssRNA)
RNA: GGGAGUUCUACAGUCCGACGAUCGCUUCGAUAUCCGCAUGCUAGGAAGGUAGUUUUCCCCCAGAAAGUCCCUUCUAAUAAACAUUGAUGACUUUAGAAUCCAUGACUCAGAAUUUUCCAGAGACCCAAUCCCUCGGGGUCCACUUAGUGAUGGGACCAUACAAGAGUUUAUUUCCAAUUAGAGAAUUGGGUCAACUGGGAAAGGCUUCUUUCCUGGUAACCCUGCUACUGAUACUAUGUUGAAACAGGAAUCGACUCUAACUGCUUUUUGGCCUCUUCCCUGCACGGGAGUCUCAAAAUCAAGCUCUUGCGGUCGCACUAGUGUGGAAUUCUCGGGUGUCAAGG

Each binder was assayed against TDP-43 (Homo sapiens, UniProt Q13148 1-414) (assay: RNA Bind-n-Seq with designed 260-mer pool; 25 mM Tris-HCl, 150 mM KCl, 3 mM MgCl2, BSA (printed 500 mg/mL), 20 units/mL SUPERase IN; pH not stated; 500 nM RNA pool, 1 h, 4 C; TDP-43 5, 50, 500 nM; high values mean tight binding). Settings: protein: recombinant; tags: SBP (GST cleaved off with PreScission; pGEX-GST-SBP).
In short: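 Streptavidin beads captured recombinant SBP-tagged TDP-43 at 5, 50 or 500 nM, and the beads were incubated for 1 h at 4 °C with 500 nM of an in vitro-transcribed pool of 260-nt 3′ UTR oligos in 25 mM Tris-HCl, 150 mM KCl, 3 mM MgCl2, BSA and SUPERase IN. After washing, bound RNA was eluted with biotin, reverse transcribed, PCR-amplified and sequenced. Binding is reported as R, the mapped-read-normalized abundance of each oligo in the bound sample divided by its abundance in the input. Two independent protein batches served as duplicates.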

Sequence of TDP-43 (Q13148 whole entry): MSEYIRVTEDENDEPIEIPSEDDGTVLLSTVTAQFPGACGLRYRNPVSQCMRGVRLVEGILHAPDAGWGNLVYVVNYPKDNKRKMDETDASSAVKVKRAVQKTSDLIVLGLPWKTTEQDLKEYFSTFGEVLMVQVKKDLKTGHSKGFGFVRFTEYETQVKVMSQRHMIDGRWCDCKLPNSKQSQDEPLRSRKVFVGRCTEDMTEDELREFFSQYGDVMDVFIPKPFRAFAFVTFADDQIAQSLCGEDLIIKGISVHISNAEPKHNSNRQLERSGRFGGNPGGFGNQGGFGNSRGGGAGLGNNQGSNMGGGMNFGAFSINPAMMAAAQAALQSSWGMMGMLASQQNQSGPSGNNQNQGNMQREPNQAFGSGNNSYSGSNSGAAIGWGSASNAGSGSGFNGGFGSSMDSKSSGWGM

Binder | binding signal
B1 | 0.453 R (bound/input frequency ratio)
B2 | 4.34 R (bound/input frequency ratio)
B3 | 7.33 R (bound/input frequency ratio)
B4 | 5.93 R (bound/input frequency ratio)
B5 | 5.78 R (bound/input frequency ratio)
B6 | 4.76 R (bound/input frequency ratio)
B7 | 5.88 R (bound/input frequency ratio)
B8 | 9.41 R (bound/input frequency ratio)
B9 | 5.01 R (bound/input frequency ratio)
B10 | 7.36 R (bound/input frequency ratio)
B11 | 1.55 R (bound/input frequency ratio)
B12 | 2.24 R (bound/input frequency ratio)
B13 | 0.299 R (bound/input frequency ratio)
